Pin1 inh: inhibitors of human Pin1; Q13526; Pin1 FP peptide displacement, HiFluor488, 10 min; Potency, µM (top dose mostly 115 µM), for the others: top-dose activity, negative = inhibition, hits mostly inhibitors; 0.009% of 390,000 active; active means well fitted inhibition curve with a large enough effect in the polarisation, with a control signal flat, not every such curve was filed as active; inconclusive means small, poorly fitted or top-dose-only effect, or effect the other way, or a change in a side signal; inactive means no such curve, though single readings can be large or run the other way; the % refers to the polarisation; further: potency means the concentration at half of the fitted maximal effect
Target sequence (Q13526 whole entry, looked up): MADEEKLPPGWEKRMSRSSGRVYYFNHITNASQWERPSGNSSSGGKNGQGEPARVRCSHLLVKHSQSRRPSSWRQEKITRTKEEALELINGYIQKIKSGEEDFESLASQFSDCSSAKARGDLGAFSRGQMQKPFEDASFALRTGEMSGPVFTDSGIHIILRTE
PI5P4K alpha inh: blocks human PI5P4K alpha kinase activity. 1.2% of 330,000 active. P48426. max response, %. PI5P4Kalpha enzyme, ADP-Glo luminescence, 60 min; stronger effect = lower value. AID 652105; active means max response of -50% or lower; inconclusive means between -30% and -50%; inactive means -30% or higher; further: value at the top dose of about 77 µM
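Reactions run in 0.038 M HEPES pH 7.4, 0.28 mM EGTA, 0.1% CHAPS and 5% DMSO, with PI5P4Kalpha, substrate, compound and 5 microM ATP final, one hour at room temperature. Readout is ADP-Glo luminescence.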
Tb PGK inh: inhibitors of T. brucei phosphoglycerate kinase; 0.043% of 380,000 active; Potency, µM (highest dose often 57.5 µM), for the others: top-dose activity change, negative = inhibition, most hits filed as inhibitors; P07378; PGK/GAPDH coupled, Kinase-Glo luminescence, 60 min; active means well fitted inhibition curve with a large enough effect; inconclusive means small, poorly fitted or top-dose-only effect; inactive means no such curve, though single readings can be large or run the other way; further: potency means the concentration at half of the fitted maximal effect; nearly all actives have a fitted effect of over 60% in size
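Recombinant glycosomal PGK reaction used 1,3-bisphosphoglycerate generated in-well by GAPDH (100nM final) in 100mM TEA pH 7.6, 5mM MgCl2, 0.01% Tween-20. After 60 minutes at room temperature, ATP was read by Kinase-Glo Plus luminescence end-point.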
PI4K2A block: inhibitors of human PI4K2A; Q9BTU6; activity change, negative = inhibition, % at 76.9 µM; purified PI4K2A, ADP-Glo luminescence, 1 h; stronger effect = lower value; AID 1346378; 0.13% of 420,000 active; in the data active means activity change below about -50%; inconclusive means mostly about -30% to -49%;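 further: -100% = wells without enzyme as full effect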
Target sequence (Q9BTU6 whole entry, looked up): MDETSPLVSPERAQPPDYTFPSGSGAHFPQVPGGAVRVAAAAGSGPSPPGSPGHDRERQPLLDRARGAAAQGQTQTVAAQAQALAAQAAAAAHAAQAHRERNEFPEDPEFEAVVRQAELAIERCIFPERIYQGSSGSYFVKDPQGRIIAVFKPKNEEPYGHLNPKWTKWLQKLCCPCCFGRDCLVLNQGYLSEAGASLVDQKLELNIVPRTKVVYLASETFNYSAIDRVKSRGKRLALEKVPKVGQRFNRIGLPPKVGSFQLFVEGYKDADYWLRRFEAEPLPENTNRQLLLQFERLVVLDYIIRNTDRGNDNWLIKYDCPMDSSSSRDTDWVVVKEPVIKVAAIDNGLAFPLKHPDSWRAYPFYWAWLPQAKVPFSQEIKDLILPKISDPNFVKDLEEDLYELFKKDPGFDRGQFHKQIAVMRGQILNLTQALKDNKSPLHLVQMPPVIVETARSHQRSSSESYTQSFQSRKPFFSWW
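PI4K2A activity was measured by ADP-Glo luminescence: enzyme (4 ug/mL stock) and phosphatidylinositol (1.2 mM stock) in Tris pH 7.5/MgCl2/EGTA/Triton X-100 buffer were reacted with ATP (300 microM stock) for one hour at ambient temperature.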
Numbers without * were called inactive; i = inactive; ? = inconclusive; nt = no result given. This excerpt belongs to a sample that is enriched for hits. Unless noted, on the % scale 0 is the no-effect control and ±100 the full control effect.

SMILES	Pin1 inh	PI5P4K alpha inh	Tb PGK inh	PI4K2A block
CCOc1ccc2nc(N3C(=O)C(O)=C(C(=O)c4ccco4)C3c3ccco3)sc2c1 (centres undefined)	9.6%	?	i	-5.8
COc1cccc(/C(O)=C/c2nc3ccc(C(=O)NCCc4ccc(Cl)cc4)cc3[nH]c2=O)c1	?	-92.9*	0.7%	-0.4
COC(=O)C1=C(C)N(CCCC(=O)O)C(=O)NC1c1ccc(Br)cc1 (centres undefined)	-5.8%	-99.1*	i	-6.2
Cc1nonc1C(=O)N/N=C/c1ccncc1	-0.4%	0.6	-11.2%	-4.4
O=C(O)C/C(=C\c1ccc(N2CCOCC2)c([N+](=O)[O-])c1)c1nc2ccccc2s1	?	-54.2*	-7.7%	2.6
Cc1cccc(OCC(=O)Nc2ccc(C(=O)Nc3ccccc3C(=O)O)cc2)c1	nt	-52.4*	0.2%	1.3
COc1ccc(-c2nc3scc(CCNS(=O)(=O)c4ccc5c(c4)OCCO5)n3n2)cc1OC	?	nt	9.0%	-3.2
CN(C)CCNC(=S)Nc1cccc(Cl)c1	3.5%	-1.1	-4.7%	-51.2*
N#Cc1ccsc1NC(=O)CCS(=O)(=O)c1ccccc1	13.2%	-3.5	-0.3%	3.2
Cc1ccc(CN2C(=O)N/C(=C\c3cccn3-c3cccc(C(=O)O)c3)C2=O)cc1	-22.3%	?	?	-24.5
COC(=O)c1sccc1NC(=O)Nc1ccc(OC)cc1	-7.9%	?	?	-57.4*
COc1ccc2cc(C(=O)NCc3ccco3)c(=O)oc2c1	?	2.8	-0.8%	-10.0
CCCC[C@H]1CCCO[C@@](C(=O)NCc2ccccn2)(C(F)(F)F)C1	0.7%	nt	nt	nt
CCOc1ccc(S(=O)(=O)NCc2cccnc2)cc1NC(=O)c1ccccc1	-1.7%	3.6	-8.1%	2.9
Oc1c(Br)cc(Br)cc1/C=N/n1c(-c2ccccc2)n[nH]c1=S	?	-54.1*	-3.4%	-4.7
CCNC(=O)c1sc(=S)n(CC)c1N	-1.8%	-0.8	i	-13.6
COc1ccc(-c2nn3c(-c4cc(C)[nH]n4)nnc3s2)cc1	-0.8%	nt	nt	nt
COc1ccc(CN(Cc2ccccc2)C(=O)Nc2ccccc2)cc1COc1ccc(NC(C)=O)cc1	47.5%	nt	nt	nt
COc1cc(/C=C2/C(=N)N3N=C(C)SC3=NC2=O)ccc1OS(=O)(=O)c1ccc(C)cc1	6.2%	-17.6	-2.7%	-3.5
COc1ccc(-c2cc(-c3ccc(O)cc3)nc(N)c2C#N)cc1OC	?	-27.9	5.7%	6.6
COc1ccc(N=C2S/C(=C\c3ccc(OCC(=O)O)cc3)C(=O)N2CCc2c[nH]c3ccccc23)cc1	nt	-57.2*	-15.5%	-0.9
CN1CCN(C(=O)C(=O)Nc2c3c(nn2-c2ccc(F)cc2)CSC3)CC1	-11.5%	nt	-4.5%	2.2
O=C(COc1ccccc1C(=O)N/N=C\c1ccc(O)c(O)c1)N/N=C/c1ccc(O)c(O)c1	?	-73.0*	2.24µM*	-4.1
COC(=O)C1=C(C)N(CC2CC2)C(=O)N[C@H]1c1ccccc1	-6.5%	-4.3	2.2%	-1.1
CNC(=O)OC1CC2CC1[C@H]1CCCCN1C2=O (some centres undefined)	nt	-0.7	nt	-3.9
SMILES	Pin1 inh	PI5P4K alpha inh	Tb PGK inh	PI4K2A block
CCn1c(SCC(=O)Nc2ccc(C(N)=O)cc2)nc2sc(C)c(C)c2c1=O	nt	nt	nt	-0.5
c1coc(CNc2ncnc3c2[nH]c2ccccc23)c1	15.9%	nt	nt	nt
C#CCOCCOCCOCCNc1nc(N2CCN(C(=O)CCCCCCCCCCNC(=O)[C@H]([C@@H](C)CC)n3cc(CCCCN=C(N)N)nn3)CC2)nc(N2CCN(C(=O)CCCCCCCCCCNC(=O)[C@H](CCCCN)n3cc(C)nn3)CC2)n1	?	-89.4*	16.1%	-1.9
Cc1ccc(-c2cc(-c3ccc(Cl)cc3)c(C#N)c(N)n2)o1	9.1%	-92.6*	i	2.7
C/C=C(\C)C(=O)NCCN1C2=NC[C@@H](Cc3ccccc3)N2C[C@@H]1Cc1ccc(OC)cc1	-0.3%	0.3	-9.0%	2.5
CC(C)CC1=NN2C(=N)/C(=C\c3coc4ccccc4c3=O)C(=O)N=C2S1	?	-52.8*	-5.1%	-20.9
Cc1ccc(NC(=O)c2cc(N3C(=O)C=CC3=O)ccc2N2CCOCC2)cc1Cl	0.0%	-76.5*	-5.4%	7.3
O=C(c1ccc(Br)cc1)c1coc2ccc(O)cc12	-8.7%	-21.6	0.5%	5.2
CC(=O)Nc1sc2c(c1-c1cc3ccccc3[nH]1)CCNC2	-38.2%	nt	nt	nt
O=[N+]([O-])c1ccccc1NCc1ccc(O)c2ncccc12	-6.9%	nt	nt	nt
N#Cc1c(N)n(C2OC(CO)C(O)C2O)c2ncnc(N)c12 (centres undefined)	-0.3%	?	2.0%	-61.7*
N#Cc1ccc(C(C(=O)NC2CCCCC2)n2c(=O)c(-c3cc4ccccc4[nH]3)nc3ccccc32)cc1 (centres undefined)	nt	-2.7	nt	2.4
COc1ccc(-c2nc(CCNC(=O)c3cccs3)cs2)cc1OC	14.7%	nt	6.0%	-1.1
O=C(O)C(c1ccccc1)N1C(=O)/C(=C\c2ccc(-c3ccccc3Cl)o2)SC1=S (centres undefined)	?	?	11.2µM*	2.5
O=C(NC1CCCCC1)C(c1ccc(C(F)(F)F)cc1)n1c(=O)c(-c2ccco2)nc2ccccc21 (centres undefined)	nt	-75.2*	nt	-8.7
CN(C)C(=O)c1cccc(-c2cnc3c(NC=O)cc(-c4ccccc4Cl)cn23)c1	nt	-65.4*	nt	-9.4
CC(=O)Nc1n[nH]c(=S)s1	0.0%	-85.7*	i	-12.6
COc1ccc(NC(=S)NNC(=S)Nc2cccc(C(F)(F)F)c2)cc1	3.7%	-78.0*	-0.5%	1.5
C=CS(=O)(=O)c1sc(Cl)c(N2CCOCC2)c1[N+](=O)[O-]	?	-104.6*	1.8%	2.2
N=C1/C(=C/c2ccc(-c3cccc(C(=O)O)c3)o2)C(=O)N=C2SC=C(c3ccccc3)N12	?	-83.1*	?	-5.7
CCOc1cc(/C=C2/C(=O)N(c3ccccc3)N=C2C)ccc1OC(=O)c1cccs1	6.6%	nt	i	-52.3*
N#Cc1nc(Nc2cccc3ccccc23)nc(NC2CCCC2)n1	14.2%	nt	nt	nt
CCc1cc(-c2nnn(CCC3COCCO3)c2CC)cc(CC)c1-c1cn(CCc2c[nH]c3ccccc23)nn1 (centres undefined)	nt	-1.9	-3.5%	4.7
O=C(O)c1ccc(-n2c(-c3cc(-c4ccco4)[nH]n3)n[nH]c2=S)cc1	?	?	?	1.0
Cc1cc(N=Nc2ccccc2C(=O)O)c(C)c(C)c1O	105.0%	-51.1*	-3.3%	-1.2
CN(C)Cc1c(O)ccc2c(=O)c(-c3ccc(Cl)cc3)coc12	-2.1%	-2.0	-9.0%	-0.2
O=C1C(Cl)=C(NC(=O)c2ccccc2)C(=O)C(Cl)=C1NC(=O)c1ccccc1	-6.7%	-83.8*	-1.5%	-2.5
CCCCCC/C(C)=C1/SC(=S)NC1=O	25.9%	-71.2*	-16.3%	0.7
C=CCSC1=N/C(=C\C=C\c2ccco2)C(=O)S1	-18.9%	-63.2*	?	-16.8
CC(c1ccccc1)N1C(=O)c2ccc(C(=O)Nc3ccccc3C(=O)O)cc2C1=O (centres undefined)	?	?	-2.5%	-1.7

From PubChem BioAssay
